miR-21 act = qHTS Assay for Modulators of miRNAs and/orActivators of miR-21. AID 2288, 2010. 340,000 tested, under 10 active. Potency, µM (titrated, usually from 38.3 µM), for the others: at the highest dose activity change, positive = activation, actives largely listed as activators. HeLa miR-21 FLuc reporter, luciferase, 48 h;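 further: % of control where 0% means no effect; miR-21 action dims this reporter so a rising signal means less miR-21 action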
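Compounds were titrated across several concentrations (up to approximately 40 uM) and incubated 48 hours with HeLa miR-21-FLuc reporter cells (miR-21 target sequence downstream of FLuc, endogenous miR-21). Readout was firefly luciferase luminescence after lytic detection reagent.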
TrxR1 inh = qHTS Assay for Inhibitors of Mammalian Selenoprotein Thioredoxin Reductase 1 (TrxR1): qHTS. Potency, µM (doses to about 114 µM), for the others: top-dose activity change, negative = inhibition, most hits filed as inhibitors. Thioredoxin reductase 1, cytoplasmic (Rattus norvegicus), O89049. 390,000 compounds, 1% hits. recombinant rTrxR1, NADPH fluorescence consumption, selenite substrate; further: potency means the concentration at half of the fitted maximal effect; on the % scale 0 is the no-effect control and ±100 the full control effect; nearly all actives have a fitted effect of over 65% in size
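Rat TrxR1 (90 nM in the dispensed reagent) was pre-reduced with 400 uM NADPH for 5 min at room temperature, then incubated with compound for 15 min. After 400 uM selenite was added, NADPH fluorescence (Ex 340/Em 450 nm) was followed for 8 min.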
PINK1 expr mod = A Quantitative High throughput Screen to Identify Chemical Modulators of PINK1 Expression; PINK1 immunofluorescence, high-content cytometry, 24 h; Potency, µM (series often up to 76.6 µM), for the others: at the highest dose activation (PINK1 increase), usual class: activators; 410,000 compounds, 0.2% hits; AID 624263, 2012; active means well fitted activation curve with a large enough effect; inconclusive means small, poorly fitted or top-dose-only effect; cell line not stated here; further: potency means the concentration at half of the fitted maximal effect; % of control where 0% means no effect; nearly all actives have a fitted effect of over 65% in size
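PINK1 protein level read as immunofluorescence by microplate cytometer in a fixed, stained stable cell line after 24 h exposure to five compound concentrations, with CCCP as control.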
GALK inhibitor = qHTS Assay for Inhibitors of Human Galactokinase (GALK) | Potency, µM (doses to about 57.5 µM), for inactives: at the top dose activity change, negative = inhibition, hits mostly inhibitors | P51570 | Purified GALK, Kinase-Glo residual ATP luminescence | AID 1868, 2009 | 270,000 compounds, 0.007% hits; further: potency means the concentration at half of the fitted maximal effect; on the % scale 0 is the no-effect control and ±100 the full control effect
Target sequence (P51570 whole entry, looked up): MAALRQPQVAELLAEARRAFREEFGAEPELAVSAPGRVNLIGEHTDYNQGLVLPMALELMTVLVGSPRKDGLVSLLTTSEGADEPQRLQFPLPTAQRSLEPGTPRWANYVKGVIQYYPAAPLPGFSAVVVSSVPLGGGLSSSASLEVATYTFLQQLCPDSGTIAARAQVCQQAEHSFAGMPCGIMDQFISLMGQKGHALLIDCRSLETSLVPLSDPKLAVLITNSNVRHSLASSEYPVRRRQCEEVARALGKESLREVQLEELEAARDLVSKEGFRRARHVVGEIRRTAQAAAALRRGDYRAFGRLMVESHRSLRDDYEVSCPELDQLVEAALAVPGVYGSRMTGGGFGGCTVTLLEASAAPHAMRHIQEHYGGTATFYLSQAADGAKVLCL
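GALK at 5 nM final was combined with compound, 35 uM ATP and 100 uM galactose in HEPES pH8.0 with MgCl2 and DTT. The reaction ran one hour at room temperature before luminescent ATP detection.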
TrxR1 substrate = qHTS Assay for Substrates of Mammalian Selenoprotein Thioredoxin Reductase 1 (TrxR1): qHTS; 390,000 compounds, 0.01% hits; Thioredoxin reductase 1, cytoplasmic (Rattus norvegicus), O89049; purified TrxR1 substrate turnover, NADPH consumption readout; Potency, µM (series often up to 114 µM), inactives show top-dose activity change, negative = substrate turnover; further: potency means the concentration at half of the fitted maximal effect; on the % scale 0 is the no-effect control and ±100 the full control effect; nearly all actives have a fitted effect of over 50% in size
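Rat TrxR1, dispensed at 90 nM, was prereduced with 400 uM NADPH (final) for 5 min at ~22 deg C, then incubated with compound 15 min before 400 uM selenite. A first-read NADPH fluorescence drop versus no-compound background flagged substrates.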
Numbers without * were called inactive; i = inactive; ? = inconclusive; · = no result shown; [ ] = another dose, or the depositor's remark. Rows were chosen to be rich in hits. Some 1.1% of all compounds tested hit in one or more screens of this group. Unless noted, the call rests on the fitted dose curve; in most records, active means well fitted curve in the direction sought with a large enough effect; inconclusive means small, poorly fitted or top-dose-only effect, or another doubt; inactive means no such curve, though single readings can be large; an effect the other way counts as inactive or inconclusive.

SMILES	miR-21 act	TrxR1 inh	PINK1 expr mod	GALK inhibitor	TrxR1 substrate
CCC1CN(Cc2cn[nH]c2-c2ccc(F)cc2)Cc2cc(OC)ccc2O1 (stereo not drawn)	·	·	6%	·	·
CC(C)(C)c1ccc(O)c(O)c1	·	22µM*	1%	·	12%
COc1ccc(CN(Cc2ccccc2)C(=O)c2ccco2)cc1COc1ccc(NC(C)=O)cc1	·	?	0%	·	3%
CC(C)CNC(=O)C1Nc2ccc(OC(F)(F)F)cc2C2C=CCC12 (stereo not drawn)	·	?	0%	·	-6%
CS(=O)(=O)Nc1cccc(-c2cn3c(n2)SCC3)c1	-5%	32µM*	-1%	0%	-12%
Cc1ccc(NC2=CC(=O)C(=O)c3ccccc32)cc1	-3%	-1%[57.1 µM]	38%[38.3 µM]	-1%	1%[57.1 µM]
COc1ccc(CNC(=O)c2[nH]c(C(F)(F)F)nc2-c2ccccc2)cc1OC	·	·	1%	·	·
Cc1ccc(NC(=O)Nc2nnc(-c3ccncc3)s2)cc1C	-2%	1%	16µM*	10%	-5%
CC(C)(CC(=O)NCc1ccc(Cl)cc1Cl)CC1=NS(=O)(=O)c2ccccc2N1	?	9%[57.1 µM]	45µM*	·	2%[57.1 µM]
COc1ccc(Cl)cc1NC(=O)C/C(C)=N/NC(=O)c1ccccc1[N+](=O)[O-]	-2%	11%	0%	-3%	-3%
COc1ccc(C)cc1NC(=O)CSc1nnc(-c2ccc(C)cc2)o1	-34%	18%	16%	-1%	5%
CCC(c1ccc(O)c(O)c1)C(CC)c1ccc(O)c(O)c1 (stereo not drawn)	·	7.9µM*	18%	·	5%
O=C(Cn1ncc(Cl)c(Cl)c1=O)NC1CCCCC1	·	56µM*	0%	·	1%
Cc1ccc(-c2ccc(CCC(=O)O)n2-c2ccc(C(=O)O)cc2)cc1	-3%	?	0%	3%	10%[57.1 µM]
O=C(CSc1ccc(-c2ccco2)nn1)NCc1ccc(F)cc1	-7%	50µM*	2%	0%	7%
CCOC(=O)c1ccc(N=Cc2nc(-c3ccccc3)oc2OC(C)=O)cc1	-10%	2µM*	2%	-2%	-2%
CCc1ccc(NC(=O)C(C)OC(=O)c2ccc(NS(=O)(=O)c3ccc(C)c([N+](=O)[O-])c3)cc2)cc1 (stereo not drawn)	11%	-6%	45µM*	-3%	-12%
Cc1ccc(CSc2nc3cccnc3n2Cc2ccc(C(=O)NCc3ccco3)cc2)cc1	-14%	14%	3%	·	12%
O=C1Nc2ccccc2/C1=C\C(=O)c1ccccc1	?	?	-4%	·	-7%
COC(=O)N1C(=O)[C@](c2ccc(Cl)cc2)(C(C)C)N1C(=O)OC	5%	7.9µM*	0%	·	4%
COc1cc(OC)c(OC)cc1CNCCCSc1nnnn1C	-1%	17%	-1%	·	0%
CC(=O)CSc1nc(-c2ccccc2)[nH]c1S(=O)(=O)c1ccc(C)cc1	2%	14%	-1%	·	1%
C=CC1=CCN(S(=O)C(C)(C)C)[C@@H]1CCO (stereo partly drawn)	·	50µM*	-1%	·	10%
COc1cc(/C=C2\SC(=S)N(CC(=O)NC3=NCCS3)C2=O)cc(OC)c1OC	0%	3%[57.1 µM]	28µM*	0%	-13%
COC(=O)Cc1c(C)c2cc3c(c(C)c2oc1=O)OCN(CCc1ccccc1F)C3	-22%	?	1%	·	433%
COC(C/C=C/C(=O)[C@H](C)OCc1ccccc1)OC	·	45µM*	0%	·	-8%
CCCc1ccc(/C=C2\C(=O)c3ccccc3C(O)=C2C(=O)OCC)cc1	?	·	·	-3%	·

Screens: PubChem BioAssay, National Center for Advancing Translational Sciences (NCATS)
